This is an account of results in PubChem BioAssay (EPA / NIEHS).

For orientation: AC50 means the concentration at which the activity in the assay is half-maximal.

Active and inactive are the calls of the source. Rule for the calls: active = hit-call score of the fitted dose curve at least 0.9, where 1 is the maximum; inactive = score below 0.9.

The nature of the assay: BSK_SAg_SRB: Viability Assessment in the BioMAP Diversity Plus: SAg Assay (AID 2283096).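 Note: cells read one day after compound addition; hits may be either gain or loss of signal compared with DMSO.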 As to conditions: primary human HUVEC with PBMC. The procedure, abridged: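 Human umbilical vein endothelial cells co-cultured with PBMC, read 24 h after compound dosing. Total protein measured by sulforhodamine B staining (0.1% SRB after 10% TCA fixation, absorbance 560 nm); bidirectional fit versus DMSO baseline.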
Consider `OCCCCO`, for which the result was inactive. On to `CC(C)(COCC1CO1)COCC1CO1` (configuration not stated), for which the result was inactive. `Clc1cccc(Cl)c1Cl`: the outcome was inactive. For `Cc1ccc(OP(=O)(Oc2ccc(C)cc2C)Oc2ccc(C)cc2C)c(C)c1`, the AC50 is 20 µM (active). As to `CCC(C)(C#N)N=NC(C)(C#N)CC` (configuration not stated), the result was inactive.

For `CCN(CC)C(=O)C(Cl)=C(C)OP(=O)(OC)OC`, the outcome was inactive. Take `Nc1c(Oc2ccccc2)cc(O)c2c1C(=O)c1ccccc1C2=O`: the AC50 is 2.22 µM (active).
